# Measured potencies and affinities stand elsewhere. Activity calls are given as the source filed them.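 The calls were made as follows: active = ATP signal reduced by compound, with fitted active dose under ten times the top valid tested dose; inactive = the rest, compounds that increase ATP levels included.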
# Assay: cellular ATP toxicity in rat beta cells – cell-based, CellTiter-Glo luminescence, INS-1E, dry powder, cytotoxicity control for beta-cell cytokine protection project, dose response (AID 488864)
# Settings: INS-1E rat beta cells, 48 h, no cytokines; series mostly up to 26 µM
row,Compound,outcome
1,C[C@@H]1CN([C@@H](C)CO)C(=O)c2cccc(NC(=O)Nc3ccccc3)c2O[C@H]1CN(C)S(=O)(=O)c1ccc(F)cc1,inactive
2,COc1ccc(S(=O)(=O)N(C)C[C@H]2Oc3c(NC(=O)Nc4cccc5ccccc45)cccc3C(=O)N([C@@H](C)CO)C[C@@H]2C)cc1,inactive
3,Cc1ccc(S(=O)(=O)N(C)C[C@@H]2Oc3c(NC(=O)Nc4ccccc4)cccc3C(=O)N([C@H](C)CO)C[C@H]2C)cc1,inactive
4,COc1ccc(NC(=O)Nc2cccc3c2O[C@@H](CN(C)S(=O)(=O)c2ccc(OC)cc2)[C@H](C)CN([C@@H](C)CO)C3=O)cc1,inactive
5,COc1ccc(S(=O)(=O)N(C)C[C@@H]2Oc3c(NC(=O)c4cnccn4)cccc3C(=O)N([C@@H](C)CO)C[C@H]2C)cc1,inactive
6,C[C@@H]1CN([C@@H](C)CO)C(=O)c2cccc(NC(=O)Nc3cccc4ccccc34)c2O[C@H]1CN(C)S(=O)(=O)c1cccs1,inactive
7,C[C@@H]1CN([C@@H](C)CO)C(=O)c2cccc(NC(=O)Nc3cccc4ccccc34)c2O[C@H]1CN(C)CC1CC1,inactive
8,C[C@H]1CN([C@@H](C)CO)C(=O)c2cccc(NC(=O)NC3CCCCC3)c2O[C@@H]1CN(C)S(C)(=O)=O,inactive
9,COc1ccc(S(=O)(=O)N(C)C[C@@H]2Oc3c(NC(=O)Nc4ccccc4)cccc3C(=O)N([C@@H](C)CO)C[C@H]2C)cc1,inactive
10,COc1ccc(S(=O)(=O)N(C)C[C@@H]2Oc3c(NC(=O)C4CCCCC4)cccc3C(=O)N([C@@H](C)CO)C[C@H]2C)cc1,inactive
11,C[C@@H]1CN([C@H](C)CO)C(=O)c2cccc(NC(=O)Nc3ccccc3)c2O[C@H]1CN(C)S(=O)(=O)c1ccc(F)cc1,inactive
12,C[C@@H]1CN([C@@H](C)CO)C(=O)c2cccc(NS(=O)(=O)c3ccccc3)c2O[C@H]1CN(C)Cc1ccc(C(F)(F)F)cc1,inactive
13,C[C@@H]1CN([C@@H](C)CO)C(=O)c2cccc(NC(=O)Nc3cccc4ccccc34)c2O[C@H]1CN(C)S(=O)(=O)c1ccc2c(c1)OCC2,inactive
14,COc1ccc(S(=O)(=O)N(C)C[C@@H]2Oc3c(NC(=O)c4ccc(-c5nccs5)cc4)cccc3C(=O)N([C@@H](C)CO)C[C@H]2C)cc1,inactive
15,COc1ccc(S(=O)(=O)N(C)C[C@@H]2Oc3c(NS(=O)(=O)c4ccc(F)cc4)cccc3C(=O)N([C@@H](C)CO)C[C@H]2C)cc1,inactive
16,COc1ccc(S(=O)(=O)N(C)C[C@@H]2Oc3c(NC(=O)Nc4cccc5ccccc45)cccc3C(=O)N([C@@H](C)CO)C[C@H]2C)cc1,inactive
17,Cc1ccc(S(=O)(=O)N(C)C[C@@H]2Oc3c(NC(=O)Nc4cccc5ccccc45)cccc3C(=O)N([C@H](C)CO)C[C@H]2C)cc1,inactive
18,COc1ccc(S(=O)(=O)N(C)C[C@@H]2Oc3c(NC(=O)Nc4ccc(F)cc4)cccc3C(=O)N([C@H](C)CO)C[C@H]2C)cc1,inactive

# From PubChem BioAssay AID488864 (Broad Institute, 2010)
